This is a sample that favours compounds with a hit; in the whole collection about 1.3% have one here.
PME-1 inh – PME-1 (human) inhibition; Q9Y570; recombinant PME-1, FP-Rh probe fluorescence polarization; inhibition, % at 5.9 µM; 0.53% of 320,000 active; AID 2130;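 active = inhibition above the campaign mean of all compounds plus 3 SD, cut at about 26% in these data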;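 note: competitive labeling of PME-1 active site by serine hydrolase directed probe; 0% = PME-1 with DMSO and 100% = wells lacking PME-1 enzyme; inhibitors block probe labeling so polarization falls and inhibition rises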
Target sequence (Q9Y570 whole entry, looked up): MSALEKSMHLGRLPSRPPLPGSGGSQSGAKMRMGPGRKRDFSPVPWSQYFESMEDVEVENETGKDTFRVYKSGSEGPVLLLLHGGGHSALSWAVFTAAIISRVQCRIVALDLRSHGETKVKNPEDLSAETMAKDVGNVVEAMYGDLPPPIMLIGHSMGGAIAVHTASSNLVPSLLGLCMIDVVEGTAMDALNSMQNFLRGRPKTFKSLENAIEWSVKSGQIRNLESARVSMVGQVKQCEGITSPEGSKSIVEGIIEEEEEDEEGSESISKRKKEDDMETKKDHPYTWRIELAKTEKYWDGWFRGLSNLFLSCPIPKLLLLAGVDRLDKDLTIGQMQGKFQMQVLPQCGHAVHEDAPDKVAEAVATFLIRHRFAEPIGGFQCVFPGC
Fam108B inh – counter-screen for RBBP9 inhibitors: inhibitors of mouse Fam108B; recombinant Fam108B, FP-Rh probe fluorescence polarization; inhibition, % at 9.51 µM; 0.33% of 300,000 active; AID 1947;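 active = inhibition above the screen mean inhibition plus 3 SD, computed separately per campaign, cut at about 18% in these data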;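 note: inhibitors lower polarization as less probe binds the enzyme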
PREPL inh – human PREPL enzyme inhibition | Q4J6C6 | recombinant PREPL, fluorescence polarization activity-based probe | inhibition, % at 5.96 µM | 0.68% of 320,000 active | AID 2751; in the data active = inhibition above about 43%;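 note: 0% = enzyme with DMSO and 100% = wells lacking enzyme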
LYPLA2 inh – blocks human lysophospholipase 2, a PME1 counter-screen. 0.38% of 320,000 active. O95372. recombinant LYPLA2, FP-Rh probe fluorescence polarization. AID 2177. inhibition, % at 5.9 µM;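 active = inhibition above the screen-wide mean plus 3 SD, limit set per campaign, cut at about 26% in these data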;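 note: 0% = LYPLA2 with DMSO and 100% = wells lacking LYPLA2 enzyme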
Target sequence (O95372 whole entry, looked up): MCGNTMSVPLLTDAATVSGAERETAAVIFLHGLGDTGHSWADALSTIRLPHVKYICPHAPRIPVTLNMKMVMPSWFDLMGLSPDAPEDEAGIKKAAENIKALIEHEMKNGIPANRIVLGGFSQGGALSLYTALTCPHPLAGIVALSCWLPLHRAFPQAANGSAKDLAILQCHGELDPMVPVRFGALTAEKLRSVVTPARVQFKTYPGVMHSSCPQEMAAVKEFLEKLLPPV
LYPLA1 inh – blocks human lysophospholipase 1, a PME1 counter-screen; O75608; recombinant LYPLA1, FP-Rh probe fluorescence polarization; inhibition, % at 5.9 µM; 0.16% of 320,000 active;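 active = inhibition above the mean of all tested compounds plus 3 SD, set per campaign, cut at about 14% in these data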;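 note: inhibitors block serine hydrolase probe labeling of LYPLA1 so polarization falls; 0% = enzyme with DMSO and 100% = wells lacking LYPLA1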
LYPLA2 conf – LYPLA2 (human) inhibition, confirmation counter-screen | inhibition, % at 5.9 µM | recombinant LYPLA2, FP-Rh probe fluorescence polarization | shares compounds with LYPLA2 inh | 72% of 1,100 active;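 active = mean inhibition across replicates above the hit cutoff set in the primary screen, cut at about 26% in these data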;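 note: blocked labeling of the enzyme by serine hydrolase FP-Rh probe lowers polarization; 0% = enzyme with DMSO and 100% = wells lacking LYPLA2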
LYPLA2 ABPP – LYPLA2 (human) inhibition, late stage results | shares compounds with LYPLA2 inh | rhLYPLA2 in mouse brain proteome, gel ABPP FP-Rh | inhibition, % at 20 µM | 30% of 150 active | AID 652029;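 active = inhibition of LYPLA2 enzyme probe labeling above about 50%, limit read from the data; inactive = inhibition below that limit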;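 note: loss of FP-Rh probe labeling of the LYPLA2 gel band measured as band density; 0% = DMSO only control band and 100% = blank gel background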
Numbers without * were called inactive; / = no result shown.

SMILES	PME-1 inh	Fam108B inh	PREPL inh	LYPLA2 inh	LYPLA1 inh	LYPLA2 conf	others
Cc1c([N+](=O)[O-])cc(C(=O)Nc2ccc(Cc3ccncc3)cc2)cc1[N+](=O)[O-]	7	-1	3	29*	2	28*
Cc1cccc(N2CCN(S(=O)(=O)c3cc(-c4cc(C)no4)ccc3C)CC2C)c1 (configuration not stated)	-5	-3	-3	-2	-2	/
Cc1[nH]c2c(C)cccc2c1CC(=O)O	1	2	-5	-8	-1	/
CCOC(=O)N1CCC(NC(=O)c2cc3cc4cc(OC)ccc4nc3o2)CC1	-6	2	1	35*	9	31*
COc1ccc(Cl)cc1C(=O)Nc1ccc(NC(C)=O)cc1	3	-1	16	2	-2	/
CC(C)C(NC(=O)c1ccccc1NC(=O)c1ccccc1)C(=O)NCCCn1ccnc1 (configuration not stated)	3	0	1	29*	4	-1
COc1ccccc1C1=NOC(COc2ccc3c(C)cc(=O)oc3c2)C1 (configuration not stated)	1	-7	-2	7	2	/
CN(Cc1ccc(C(F)(F)F)cc1)C(=O)c1ccc(Oc2ccccc2)cc1	0	0	4	29*	11	24
COc1ccc(OC)c(-c2cc(C(=O)Nc3c(C)nn(Cc4ccccc4C)c3C)no2)c1	-5	-7	3	64*	11	55*	LYPLA2 ABPP=50*
CCn1cnc2sc(C(=O)Oc3cccc(C)c3)c(C)c2c1=O	-3	5	21	28*	-4	36*
O=C(c1ccc(Cl)cc1)N1CCC(O)(CSc2ccc(Cl)cc2)CC1	-4	-1	-8	33*	2	29*
O=[N+]([O-])c1cccc(-c2nc(-c3ccccc3)c(-c3cccs3)[nH]2)c1	2	-2	-10	1	2	/
CCOc1cc(CN2CCSCC2)ccc1O	-3	0	8	6	3	/
Cc1ccc(C(CNC(=O)C(=O)Nc2ccc3c(c2)OCCO3)N2CCN(C)CC2)cc1 (configuration not stated)	-3	-1	0	44*	-4	0
CC(=O)c1sc2nc(-c3cccs3)ccc2c1N	-12	-5	0	-13	-5	/
N#Cc1ccc(CN2CCN(C(=O)Cn3nc(C(N)=O)c4ccccc4c3=O)CC2)cc1	-1	-2	-1	29*	0	14
NC(=O)c1ccc(Oc2ccc(-c3nnco3)cc2)c([N+](=O)[O-])c1	0	4	18	8	-2	/
O=S(=O)(c1cccc2nonc12)N1CCCCCC1	2	1	4	3	1	/
CC1(C)C=C2C(=NN(c3ccccc3)C(N)=C2C#N)CO1	13	7	5	1	0	/
O=C(O/N=C\c1ccc(N2CCCCC2)c([N+](=O)[O-])c1)c1cccc(Cl)c1	2	3	16	15	4	/
O=C1O/C(=C/c2ccccc2)c2ccccc21	-7	1	-31	5	-2	/
CC(=O)Nc1cccc(NC(=O)c2cc([N+](=O)[O-])ccc2N2CCCCC2)c1	5	/	8	-7	-5	/
OC(COCc1cccs1)CN1CCN(c2cccc(C(F)(F)F)c2)CC1 (configuration not stated)	-11	1	2	34*	3	29*
C[C@H](CO)N1C[C@H](C)[C@@H](CN(C)C(=O)Nc2ccc3c(c2)OCO3)Oc2c(NC(=O)Nc3ccc(C(F)(F)F)cc3)cccc2C1=O	/	/	11	/	/	/
CC(NC(=O)Nc1ccccc1F)C(C)(C)C (configuration not stated)	7	2	-1	-6	-3	/
SMILES	PME-1 inh	Fam108B inh	PREPL inh	LYPLA2 inh	LYPLA1 inh	LYPLA2 conf	others
Cc1c(C(=O)Oc2ccc(F)cc2)sc2ncn(Cc3cccc(F)c3)c(=O)c12	-13	1	16	35*	4	30*
N#CCC(=O)Nc1ccc(C(=O)OCC(=O)c2ccc3c(c2)NC(=O)CO3)cc1	-37	/	9	-15	-17	/
c1cc2c3c(cccc3c1)NC1(CCCCC1)N2	-3	3	20	-10	-9	/
CC(C)CC(=O)Nc1ccc(C(=O)Cn2nc(C(=O)O)c3ccccc3c2=O)cc1	-10	-14	1	44*	0	39*
N#Cc1c(-c2ccc(F)cc2)ccnc1N1CCOCC1	1	2	2	6	-2	/
Cc1cc(NS(=O)(=O)c2ccc(NC(=O)COc3cc(C)c(Cl)c(C)c3)cc2)no1	6	/	-22	-1	-16	/
CC(=O)N1c2ccc(S(=O)(=O)NCC3CCC(C(=O)NCc4ccc(C)cc4)CC3)cc2CC1C (configuration not stated)	1	7	2	28*	-2	28*
O=C(Nc1ccc(S(=O)(=O)N2CCCC2)cc1)c1c(F)cccc1F	7	-2	13	28*	-1	0
CC(=O)N1CCN(C(=O)c2ccc3c(c2)S(=O)(=O)c2ccccc2C3=O)CC1	-3	10	29	32*	3	32*
COc1ccc2[nH]c3c(N4CC(C)OC(C)C4)ncnc3c2c1 (configuration not stated)	-8	2	-1	2	3	/
COc1cc(OC)cc(C(=O)OC/C(O)=C(\C#N)c2nc3ccccc3[nH]2)c1	3	1	-6	-10	-6	/
COc1ccc(C(=O)CN2C(=O)NC3(CCCCCC3)C2=O)cc1	3	6	4	-3	0	/
CCCC(=O)c1ccc(N2CCN(C(=O)c3ccc(Br)cc3)CC2)c(F)c1	2	1	1	39*	3	70*	LYPLA2 ABPP=8
CCc1nnc(NS(=O)(=O)c2ccc(N/C=C(\C=O)c3nc4cc(Cl)ccc4o3)cc2)s1	6	-3	1	29*	0	43*
COc1ccc(Cl)cc1C(=O)NNC(=O)CSc1nnnn1C	-2	-2	-4	-1	0	/
Cc1cc(N2CCOCC2)nc2ccc(NC(=O)CCC(=O)N3CCN(c4cccc(C(F)(F)F)c4)CC3)cc12	9	4	35	41*	2	51*	LYPLA2 ABPP=10
CCOc1ccc(C(=O)OCC(=O)N2CCCC2)cc1OCC	-1	3	0	3	-4	/
O=C(CC1SC(N2CCCCC2)=NC1=O)Nc1ccc(C(=O)NCCc2ccc(F)cc2)cc1 (configuration not stated)	5	/	5	49*	2	39*
COc1ccc(C2=NOC(COc3ccc4c(C)cc(=O)oc4c3)C2)c(OC)c1 (configuration not stated)	-7	3	2	28*	2	24
COc1ccc(N2CCN(C(=O)c3ccc4c(c3)CCN4S(=O)(=O)c3ccccc3)CC2)cc1	3	0	11	35*	-1	41*
